# Bioassay records (PubChem BioAssay)
# ALOX12 inhib = qHTS Assay for Inhibitors of 12-hLO (12-human lipoxygenase); Polyunsaturated fatty acid lipoxygenase ALOX12 (Homo sapiens), P18054; purified 12-hLO, xylenol orange hydroperoxide absorbance; Potency, µM (titrated, usually from 57.1 µM), actives largely listed as inhibitors; 0.12% of 150,000 active; AID 1452, 2008; further: nearly all actives have a fitted effect of over 55% in size
#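 Lipoxygenase turnover measured by absorbance at 573 and 405 nm after Fe-XO development. Human 12hLO 150 nM, arachidonate 40 uM, pH 7.0 Hepes buffer with detergent; 15 min compound preincubation, 30 min reaction.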
# PNC inhibitor = High Content Assay for Compounds that inhibit the Assembly of the Perinucleolar Compartment; 3.1% of 140,000 active; activity change (PNC), negative = inhibition, % at 10 µM; PC3M PTB-GFP, PNC prevalence imaging, 16 h; hits give low values; AID 2417, 2010;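 active means readout at or below -70, meaning at least 70% loss of cells showing the perinucleolar compartment, a nuclear body marking cancer cells; inconclusive means readout between -30 and a set limit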
#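 PC3M cells stably expressing PTB-GFP, 750–1000 cells/well, treated 16 h at 37 °C with compound (23 nl of library stock), in duplicate. After paraformaldehyde fixation and Hoechst stain, imaged at 20x; PNC prevalence scored by image analysis.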
# NPSR antag = qHTS Assay for Antagonists of the Neuropeptide S Receptor: cAMP Signal Transduction | Q6W5P4 | CHO-NPSR cells, cAMP TR-FRET, antagonist mode | Potency, µM (doses to about 38.3 µM), usual class: inhibitors | 1% of 220,000 active | AID 1461, 2008; further: nearly all actives have a fitted effect of over 50% in size
# Target sequence (Q6W5P4 whole entry, looked up): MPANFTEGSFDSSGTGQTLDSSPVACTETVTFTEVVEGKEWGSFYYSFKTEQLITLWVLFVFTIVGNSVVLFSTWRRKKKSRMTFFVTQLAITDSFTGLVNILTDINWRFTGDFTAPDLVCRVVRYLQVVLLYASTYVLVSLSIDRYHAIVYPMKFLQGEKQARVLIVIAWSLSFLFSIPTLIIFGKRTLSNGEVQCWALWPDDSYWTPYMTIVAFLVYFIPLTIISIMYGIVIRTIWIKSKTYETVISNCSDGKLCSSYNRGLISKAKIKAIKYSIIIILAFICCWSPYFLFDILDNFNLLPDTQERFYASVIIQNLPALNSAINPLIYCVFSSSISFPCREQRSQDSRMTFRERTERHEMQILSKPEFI
# HTT aggregate = qHTS Multiplex Assay to Identify Dual Action Probes in a Cell Model of Huntington: Aggregate Formation (GFP); PC12 HttQ103-GFP aggregates, Acumen cytometry, 40 h; Potency, µM (series often up to 46.1 µM), actives largely listed as inhibitors; 1.1% of 220,000 active; AID 1688, 2009; further: nearly all actives have a fitted effect of over 60% in size
#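 Ecdysone-promoter PC12 model expressing HTT exon 1 Q103 fused to GFP, induced by tebufenozide at 100 nM final. Compounds titrated; aggregates sized 1–25 µm scored on a 488 nm laser cytometer.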
# HTT cytoprotect = qHTS Multiplex Assay to Identify Dual Action Probes in a Cell Model of Huntington: Cytoprotection (ATP) | Potency, µM (doses to about 56.4 µM), usual class: activators | PC12 HTT-Q103 induced, cytoprotection, ATP luminescence, 40 h | 0.14% of 230,000 active; further: nearly all actives have a fitted effect of over 45% in size
#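 Compounds added alongside 100 nM tebufenozide, which induces toxic Q103 huntingtin exon 1-GFP in stable PC12 cells; surviving cells quantified by luminescent ATP measurement. Medium: phenol red-free DMEM, 5% equine and 5% calf serum.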
# IMPase inh = qHTS Assay for Identifying the Cell-Membrane Permeable IMPase Inhibitors. AID 901, 2007. 120,000 tested, under 10 active. CHO-M1 cells, IP1 accumulation, HTRF TR-FRET ratio. Inositol monophosphatase 1 (Rattus norvegicus), P97697. inhibition (IP1 accumulation), % at 46.1 µM; active means well fitted curve in the direction sought with a large enough effect in the signal ratio, not every such curve was filed as active; inconclusive means small, poorly fitted or top-dose-only effect, or a change in a side signal; inactive means no such curve, though single readings can be large or run the other way; the % refers to the signal ratio;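 further: cells stimulated with carbachol in lithium chloride buffer; higher means more IMPase inhibition seen as more IP1 and lower FRET ratio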
# Target sequence (P97697 whole entry, looked up): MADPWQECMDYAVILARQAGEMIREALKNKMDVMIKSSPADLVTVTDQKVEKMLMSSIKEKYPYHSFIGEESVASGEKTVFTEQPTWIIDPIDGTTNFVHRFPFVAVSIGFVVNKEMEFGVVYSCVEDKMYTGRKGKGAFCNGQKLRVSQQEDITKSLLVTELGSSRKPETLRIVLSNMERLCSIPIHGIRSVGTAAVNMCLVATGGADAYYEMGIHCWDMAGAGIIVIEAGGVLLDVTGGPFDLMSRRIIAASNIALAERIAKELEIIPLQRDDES
#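 Cellular IMPase inhibition is scored as a rise in cytosolic IP1, detected by competitive TR-FRET between d2-labelled IP1 and a europium anti-IP1 antibody. M1-expressing CHO cells were stimulated with carbachol for 30 min at 37C, with lithium (50 mM LiCl) present in the buffer.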
# A number is an active result; i = inactive; ? = inconclusive; nt = not tested or not shown; [ ] = remark or other dose. Rows were chosen to be rich in hits. Some 3.3% of all compounds tested hit in one or more screens of this group. Unless noted, the call rests on the fitted dose curve; in most records, active means well fitted curve in the direction sought with a large enough effect; inconclusive means small, poorly fitted or top-dose-only effect, or another doubt; inactive means no such curve, though single readings can be large; an effect the other way counts as inactive or inconclusive.
SMILES,ALOX12 inhib,PNC inhibitor,NPSR antag,HTT aggregate,HTT cytoprotect,IMPase inh
O=C(O)/C=C\C(=O)N1Cc2cc3ccccc3nc2C1,i[11.4 µM],nt,nt,nt,i[10 µM],nt
O=C(CN1C(=O)c2ccccc2S1(=O)=O)NCc1ccccc1Cl,i,-119,i,i,i,i
Cc1c(Cl)sn(-c2ccc(Cl)cc2)c1=O,nt,nt,2.51µM,i[9.22 µM],i,nt
Cc1ccc(N(CC(=O)NCc2ccncc2)S(C)(=O)=O)cc1Cl,i,-84.4,i,i,i,i
Cc1c(NC(=S)N/N=C/C=C/c2ccc([N+](=O)[O-])cc2)c(=O)n(-c2ccccc2)n1C,i,-109,i,i,nt,nt
CCN1C(=C(C#N)C#N)C=Cc2cc(C)ccc21,nt,nt,i,i,i,nt
CSCCC(NC(=O)c1ccc(C(C)(C)C)cc1)C(=O)O (stereo not drawn),nt,nt,i,i,i,nt
O=C(NNc1c2ccccc2nc2ccccc12)c1ccccc1O,i,i,i,i,i[10 µM],nt
CCOC(=O)c1sc2nc(N3CCOCC3)c3c(c2c1N)CCC3,i,-96,i,i,i,i
CCCCn1c(NC(=O)c2ccccc2Cl)c(C#N)c2nc3ccccc3nc21,i,i,10µM,10µM,i,i
CC(NC(=O)OCc1ccccc1)C(=O)N1CC(O)CC1C(=O)O (stereo not drawn),i,?,i,nt,0.1µM,i
CCOC(=O)C1=C(C)NC(=O)NC1c1cn(-c2ccccc2)nc1-c1ccc(OC(C)C)cc1 (stereo not drawn),nt,nt,nt,nt,nt,i
FC(F)(F)c1cccc(NC(=S)N(CCCN2CCCC2)Cc2cccn2Cc2ccc(Cl)cc2)c1,nt,nt,10µM,?,i,nt
O=C(Cn1cncn1)N/N=C/c1cccnc1,nt,nt,i,i[9.22 µM],i[10 µM],nt
Cc1nc2c(c(=O)n1Cc1ccccc1Cl)c1nc3ccccc3nc1n2Cc1ccco1,i,i,13µM,i,i[0.074 µM],i
Cc1ccc(-n2ncc3c2ncn2c(-c4ccncc4)nnc32)cc1,i,-91,i,i,i,i
CC(=O)c1ccc(OC(=O)c2c(-c3ccccc3Cl)noc2C)cc1,nt,nt,nt,nt,nt,i
CCCN(CCC)S(=O)(=O)c1ccc(C(=O)Nc2nnc(CSC)o2)cc1,i,i,i,11µM,i,i
CCCCCCCN(C(=O)CCl)c1cccc(C)c1,i,i,i,i,i[10 µM],i
COC(=O)c1ccc2nc(C)cc(Nc3ccc(N(C)C)cc3)c2c1,i,-119,i,i,nt,nt
CC1CCN(C(=O)c2c(NC(=O)c3ccccc3F)sc3c2CCC(C(C)(C)C)C3)CC1 (stereo not drawn),nt,nt,nt,nt,nt,i
COc1ccc(C(=O)N/N=C/c2ccccc2C(=O)O)cc1OC,nt,nt,i,i[9.22 µM],i[10 µM],nt
c1ccc(-c2nc(-n3nc4ccccc4n3)nc3ccccc23)cc1,i,i,?,i,i,?
CCOc1cc(/C=C\[N+](=O)[O-])ccc1OCC(=O)Nc1ccccc1C,i,i,4µM,i,i,i
COC(=O)Cc1c(C)c2ccc(OCC(C)=O)c(C)c2oc1=O,i,i,i,i,i,i
SMILES,ALOX12 inhib,PNC inhibitor,NPSR antag,HTT aggregate,HTT cytoprotect,IMPase inh
CC(=O)c1cccc(OCC(=O)c2cc(C)n(-c3cc(C)on3)c2C)c1,i,?,i,12.6µM,i,i
O=C(CCCOc1ccc(Cl)cc1)N1CCCCC1,i,i,i,i,i,i
Nc1nnn(Cc2ccccc2)n1,i,-100.0,i,i,i[10 µM],i
O=c1[nH]c2c(s1)C(c1ccc(O)cc1)C1C3CCC(C3)C1S2 (stereo not drawn),i,?,10µM,i,i[10 µM],i
CC(C)C(c1nnnn1Cc1ccc2c(c1)OCO2)N1CCN(C)CC1 (stereo not drawn),i,-100,i,i,i[10 µM],i
COc1ccccc1NCC(=O)NNC(C)C(=O)Nc1cccc(Cl)c1 (stereo not drawn),nt,nt,i,i,i,nt
CCNc1nc2c(c(=O)[nH]c(=O)n2C)n1CC(C)C,i,i,i,i,i,i
C/C(=C\C(=O)C(F)(F)F)Nc1cc(C)cc(C)c1,i,-85,i,i,i[10 µM],i
COc1ccc2nc(C)cc(Sc3nc4ccccc4s3)c2c1,nt,nt,i[7.67 µM],i[9.22 µM],?,nt
Cc1cc(C(=O)CSc2nc3ccccc3c(=O)n2C)c(C)n1Cc1ccc2c(c1)OCO2,i,i,?,1µM,i,i
CCn1cc(/C=N\NC(=O)c2ccc(Cl)cc2)cn1,i,?,i,i,i[10 µM],nt
CC1CN(S(=O)(=O)c2cccc3cnccc23)CCN1 (stereo not drawn),nt,nt,i,nt,nt,nt
Cc1c(C(=O)Nc2ccc(Cl)cc2)c2ccccn2c1CCc1ccncc1,i,-85,?,?,i[10 µM],i
COC(=O)c1c(C)oc2ccc(OC(=O)c3cccs3)cc12,i,i,i,?,i,i
O=c1c2cc(Cl)ccc2nc(-c2ccccc2)n1O,nt,nt,i,?,i[10 µM],nt
O=c1c2ccccc2sn1-c1ccc(S(=O)(=O)N2CCCCC2)cc1,nt,nt,nt,nt,i[10 µM],nt
Cc1nn(CC2CC2)c(=O)n1-c1ccc(F)cc1,nt,nt,i,i,i,nt
O=C(O)c1cc(-c2ccco2)[nH]n1,i,-89,i,i,i[10 µM],nt
CCN(CC)S(=O)(=O)c1cccc(C(=O)N/N=C(\C)c2ccc(O)cc2O)c1,nt,nt,i,4µM,i,nt
O=C(Nc1cccc2[nH]ncc12)c1ccc(F)cc1,i,i,i,5.01µM,i,i
COC(=O)CSc1nc(N)c2c3c(sc2n1)C(c1ccccc1)SC(c1ccccc1)C3 (stereo not drawn),i,i,13µM,i,i[10 µM],nt
Nc1nc(-c2ccccc2)cc(N2CCCCC2)n1,i,-106,i,?,i[0.074 µM],i
CCN(CC)CCn1cnc2c([nH]c3cccc(OC)c32)c1=O,i,i,i,i,i[0.074 µM],i[1.84 µM]
O=[N+]([O-])c1ccc(Oc2ccc(Oc3ccc(C(F)(F)F)cn3)cc2)nc1,nt,nt,?,i[9.22 µM],i[10 µM],nt
CSCCC(NS(=O)(=O)c1cccs1)C(=O)Nc1ccc(C)c(Cl)c1 (stereo not drawn),nt,nt,nt,nt,nt,i
Cc1cccc(C)c1NC(=O)COc1ccc2c(C)c(Cc3ccccc3)c(=O)oc2c1C,i,?,i,?,i[10 µM],nt
NS(=O)(=O)c1ccc(NC(=S)NCc2ccccc2)cc1,i,-97,i,i,i[10 µM],i
